# Screening results from PubChem BioAssay.
# Pf Dd2 growth: blocks in vitro growth of P. falciparum Dd2; P. falciparum Dd2 growth, SYBR Green, 72 h; Potency, µM (series often up to 28.9 µM), without a hit: top-dose activity, negative = inhibition, actives largely listed as inhibitors; 4.3% of 120,000 active; AID 1347417; active means well fitted inhibition curve with a large enough effect;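 further: plate controls were DMSO vehicle for no effect and reference drug for full effect; nearly all actives have a fitted effect of over 65% in size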
#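 Readout: SYBR Green fluorescence, 485 nm excitation, 535 nm emission, after ~16 h lysis at 37C. Before that, Dd2-infected red cells (2.5% hematocrit) grew 72 h with compound, 29 uM top final concentration.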
# * marks the source's active call; other numbers are inactive results; i = inactive; [ ] = remark or other dose. Shown is part of a subset that was picked to be rich in hits. Potency means the concentration at half of the fitted maximal effect.
SMILES,Pf Dd2 growth
Cc1ccc(Cl)c2sc(N3CCN(C(=O)C4CC4)CC3)nc12,10%
COc1ccc(C(=O)N2CCc3nc(C(C)C)nc(-c4ccc(O)cc4)c3C2)cc1,8.9µM*
CCOc1ccccc1NC(=O)C1c2ccccc2C(=O)N(CCOC)C12CCCCC2 (configuration not stated),4µM*
COc1ccccc1-c1nc(C(=O)NCc2cccs2)n2ccccc12,i
COc1ccc2c(c1)c1c(c(=O)n(-c3ccc(C)cc3)c(=O)n1CC(=O)N1CCCC1)n2C,-12%
COC1CN(c2cccc(F)c2)C12CCN(C(=O)C1CCC1)CC2 (configuration not stated),i
COc1cc(Cl)ccc1C(=O)NC1CCN(c2cc(-c3ccccc3)[nH]n2)CC1,-10%
O=C1NCCCCCN(Cc2ccc(F)cc2F)[C@H]2CCC[C@@H]12,i
CC(=O)c1ccc(N2CCN(c3ncnc4c3cnn4-c3cc(Cl)ccc3C)CC2)cc1,11µM*
CNS(=O)(=O)c1cn(CC(=O)N2CCN(c3cc(C)ccc3C)CC2)cc1S(=O)(=O)NC,i
CC(C)C(=O)N1CCC(O)(c2ccccc2)[C@H](N(C)C)C1 (some centres not stated),i[5.79 µM]
CSc1ccc(CCNc2ncnc3onc(C)c23)cc1,8.9µM*
COc1ccccc1-n1cc(C2=CCN(CCOCCO)CC2)cn1,-2%
CCN(Cc1ccncc1)C(=O)c1cc(-c2cnc(C)nc2)nc2c(C)cccc12,-21%
CC(C)CCN1CCC(Oc2ncccc2C(N)=O)CC1,i
O=C(c1ccco1)N1CCN(c2ncncc2-c2nc(-c3ccccc3)no2)CC1,4µM*
Cc1nn(CCNC(=O)c2ccccc2C2CCNC2)c(C)c1Cl (configuration not stated),5%
COc1ccc(C2=NOC3(CCN(Cc4cccnc4)C3)C2)cc1 (configuration not stated),i
COc1cc(C(=O)Nc2ccc3c(c2)N(C2CCCC2)C(=O)c2ccccc2S3)cc(OC)c1OC,8.9µM*
CNC(=O)N1CCC(C2CCN(C(=O)c3ccccc3C(F)(F)F)C2)CC1 (configuration not stated),-23%
CCOc1ccc(NC(=O)CCn2ccn3nc4c(c3c2=O)CCCC4)cc1,-7%
CCC(CC)C(=O)Nc1ccc([C@@H](O)[C@H]2COCC(=O)N2Cc2ccccn2)cc1,-10%[44.1 µM]
Cc1nnc(N2C(=O)c3oc4ccccc4c(=O)c3C2c2ccc(C(C)(C)C)cc2)s1 (configuration not stated),i
O=C1NCc2ccccc2CC12CCCCN2Cc1ccc(O)cc1 (configuration not stated),-3%
COc1ccc(C(=O)N[C@@H]2c3ccccc3C3(CCNCC3)[C@H]2OC)c(C)c1,-18%
SMILES,Pf Dd2 growth
Cc1ccc(C(=O)N2CCC3(CC2)C(=NC2CCCCC2)NC(=O)N3c2cccnc2)cc1,12%
O=C(NCc1ccccc1Cl)c1cc2c(s1)-c1ccccc1SC2,-1%
COc1ccc(-c2c3c(=O)n(C)c(=O)n(C)c3c3c(-c4cccc(C)c4)nc4ccccc4n23)cc1,40%
O=C1NCN(Cc2ccc(Cl)cc2)C12CCN(Cc1ccc(F)cc1)CC2,-10%
CC[C@H]1CN(S(=O)(=O)c2ccccc2)CC[C@H]1CC(=O)N1CCC(C(=O)OC)CC1,6%
CC(C)C1c2nccn2CCCN1C(=O)Cn1c(=O)oc2ccccc21 (configuration not stated),-19%
CC1=C(C(=O)Nc2ccc(C)cc2C)C(c2ccc([N+](=O)[O-])cc2)n2ncc(C(=O)Nc3ccc(F)cc3)c2N1 (configuration not stated),1µM*
COc1ccc(-c2nc3c(c(SCc4ccc(Br)cc4)n2)Cc2c(CO)cnc(C)c2O3)cc1,1.1µM*
Cc1ccccc1NS(=O)(=O)c1ccc2[nH]c3c(c2c1)CCCCC3,-8%
CCc1ccc(NC(=O)COc2cccc(-c3nnc4n3CCCC4)c2)cc1,5µM*
CC(NC(=O)c1ccccc1)c1nc2ccccc2n1Cc1ccc(Cl)cc1 (configuration not stated),-15%
Cc1ccc(NC(=O)CN2C(=O)C(C)(C)c3ccccc32)cc1,-12%
O=C1CN(Cc2cc3n(n2)CCCNC3)CCN1Cc1ccc2c(c1)OCO2,6%
CCCc1noc(-c2cn(C3CCN(C(=O)c4cccc(C#N)c4)CC3)nn2)n1,i
